Several values for one entry are separate records, joined by “and”; a condition that tells them apart may be missing. Equal values may be shown once. Records with an inconclusive call do not appear. Some compounds were tested as several samples or in several runs, with calls that do not always agree. Activity calls are given as the source filed them. Calls follow the shape of the dose curve; as a rule, active = well fitted activation curve with a large enough effect in the repeat runs; inconclusive = weak or mixed curves; inactive = flat fitted curve, though single readings scatter.
assay: A CellTox Green Cytotoxicity Assay to monitor cytotoxicity in HEK293 cells - 8 hour (AID 1224884); conditions: CellTox Green fluorescence; series mostly up to 76.8 µM; cytotoxicity increase: at the top concentration; also: nearly all actives have a fitted effect of over 35% in size
Procedure, shortened: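 HEK293 cells, 600/well, were preincubated 5 hours and then exposed to compounds at 37 C for up to 40 hours. A cell-impermeant cyanine dye staining dead-cell DNA was read by fluorescence at 0, 8, 16, 24, 32 and 40 h time points.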
% is scaled to controls: 0 for no effect and ±100 for the full control effect; potency is read from the fitted curve at half-maximal effect.

Row | SMILES | cytotoxicity increase | Potency
1 | C=CC(C)(CCC=C(C)C)OC(=O)c1ccccc1N (centres undefined) | -3.76% (inactive) | 
2 | O=C(N/N=C/c1ccc([N+](=O)[O-])o1)c1cc([N+](=O)[O-])cc([N+](=O)[O-])c1O | -0.46% [at 35.3 µM] (inactive) | 
3 | CC(O)CN1CCN(CC(=O)[O-])CCN(CC(=O)[O-])CCN(CC(=O)[O-])CC1.[Gd+3] (centres undefined) | 2.48% [at 35.3 µM] (inactive) | 
4 | CCc1cnc(C2=NC(C)(C(C)C)C(=O)N2)c(C(=O)O)c1 (centres undefined) |  | inactive
5 | CCOP(=O)(SC(C)CC)N1CCSC1=O (centres undefined) | -7.19% (inactive) | 
6 | CCCCCCCCn1sccc1=O |  | 36.3 µM (active)
7 | C1CS1 | -5.05% (inactive) | 
8 | CN(C)c1ccc(N=O)cc1 |  | inactive
9 | CC(C)(C)NCC(O)c1cc(Cl)c(N)c(C(F)(F)F)c1 (centres undefined) | 7.98% [at 35.3 µM] (inactive) | 
10 | Cc1ncc(C[n+]2csc(CCO)c2C)c(N)n1 | -8.29% (inactive) | 
11 | CCC1CCC(=O)O1 (centres undefined) | -1.17% (inactive) | 
12 | CC1(C)CC(=O)CC(C)(C)N1[O] | -8.97% (inactive) | 
13 | O=C(O)C(Cl)(Cl)Br | 19.5% (inactive) | 
14 | CC1(C)[C@H](C(=O)O[C@H](C#N)c2cccc(Oc3ccccc3)c2)[C@@H]1C=C(Br)Br |  | inactive
15 | Nc1ccccc1C(=O)OCCc1ccccc1 |  | inactive and 34.7 µM (active)
16 | CN1CC[C@]23c4c5ccc(O)c4O[C@H]2[C@@H](O)CC[C@H]3[C@H]1C5 | 0.557% (inactive) | 
17 | C[C@H]1O[C@H](OC2[C@@H](O)[C@@H](O)C(O)[C@H](O)[C@H]2O)[C@@H](N)C[C@@H]1N=C(N)C(=O)O (some centres undefined) | 19.7% (inactive) | 
18 | CC(C)c1ccc(OP(=O)(Oc2ccc(C(C)C)cc2)Oc2ccc(C(C)C)cc2)cc1 |  | inactive
19 | CCOP(=O)(O)C(N)=O | -1.22% (inactive) | 
20 | SCc1ccccc1 | 13.1% (inactive) | 

Row | SMILES | cytotoxicity increase | Potency
21 | N#CC1(N=NC2(C#N)CCCCC2)CCCCC1 | -9.34% (inactive) | 
22 | CC(C)(C)OOC(C)(C)CCC(C)(C)OOC(C)(C)C | -8.99% (inactive) | 
23 | CC(C)(C#N)C(C)(C)C#N | -17.9% (inactive) | 
24 | CCCCNC(=O)OCC#CI | 0.342% (inactive) | 
25 | Cc1cnc(C2=NC(C)(C(C)C)C(=O)N2)c(C(=O)O)c1 (centres undefined) | 1.61% (inactive) | 
26 | O=C(N[C@H]1CN2CCC1CC2)c1ccc2c(c1)OCCO2 | -10.8% (inactive) | 
27 | O=C1NC(=O)C(=O)C(=O)N1 | -12.4% (inactive) | 
28 | Cc1ccc(N)c(C)c1 |  | inactive
29 | CCOP(=S)(S)OCC | -2.48% (inactive) | 
30 | CCC[N+](CCC)(CCC)CCC | -1.25% (inactive) | 
31 | C=CCOCC1CO1 (centres undefined) | -5% (inactive) | 
32 | CN1C[C@H](C(=O)N[C@]2(C)O[C@@]3(O)[C@@H]4CCCN4C(=O)[C@H](Cc4ccccc4)N3C2=O)C=C2c3cccc4[nH]cc(c34)C[C@H]21 |  | inactive
33 | COC(=O)C1(O)c2ccccc2-c2ccccc21 | -6.49% (inactive) | 
34 | CNC(=O)Oc1cccc(N=CN(C)C)c1 | -14.6% (inactive) | 
35 | Cc1cccc(C)c1NC1=NCCCS1 | -9.13% [at 35.3 µM] (inactive) | 
36 | CC(CC(C(N)=O)(c1ccccc1)c1ccccc1)N(C)C (centres undefined) | 2.57% [at 35.3 µM] (inactive) | 
37 | COC1=CC(=O)O[C@@H](/C=C/c2ccc3c(c2)OCO3)C1 | 0.458% (inactive) | 
38 | CCOC(=O)C1OC1(C)c1ccccc1 (centres undefined) |  | inactive
39 | c1ccc2c(c1)-c1cccc3cccc-2c13 |  | inactive

Source: PubChem BioAssay (Tox21)
